Consider ten compounds from publication PMC7826789 (International Journal of Molecular Sciences, 2021).

Common to all, as to conditions: Compound Concentration (nM):1000
The subject of assay [1] is LRRK2.
The test system of assay [2] is LTK.
The subject of assay [3] is LYN.
Assay [4] has as its system T1, LZK.
T1 construct: gene MAP3K13

The test system of assay [5] is MAK.
The subject of assay [6] is MAP3K15.
The subject of assay [7] is MAP3K1.
The test system of assay [8] is MAP3K2.
Assay [9] relates to MAP3K3.
The subject of assay [10] is MAP3K4.
For assay [11], the system named is MAP4K2.
Assay [12] concerns MAP4K3.
Assay [13] has as its system MAP4K4.
The test system of assay [14] is MAP4K5.
Assay [15] relates to MAPKAPK2.
In assay [16] the test system is MAPKAPK5.
Assay [17] has as its system MARK1.
Assay [18] has as its system MARK2.
In assay [19] the test system is MARK3.
Assay [20] concerns MARK4.
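Further: KINOMEscan scanMAX binding as percent activity remaining versus control; lower means stronger binding.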

For the compound `COc1ccc2cc(-c3c(-c4ccncc4)nc(-c4ccc(S(C)(=O)=O)cc4C)n3C)ccc2c1` [SB-633825], the “Percent Control” value was 96% in assay [1]; 23% in assay [2]; 66% in assay [3]; 65% in assay [4]; 86% in assay [5]; 83% in assay [6]. The “Percent Control” value in [7] stood at 60%; in assay [8], 60%; in [9], 79%; in assay [10], 90%; in assay [11], 93%; in assay [12] it was 93%. Further, the “Percent Control” value in assay [13] is 39%; in [14], 91%; in [15] it was 100%; in assay [16], 95%; in [17], 88%; in assay [18] it was 93%. In addition, the figures for the “Percent Control” value in assay [19] and in assay [20] were 100% and 71%, respectively.

Turning to `Cl.O=S1CCN(Cc2ccc(-c3ccc4ncnc(Nc5ccc(OCc6ccccc6)c(F)c5)c4c3)o2)CC1` [GW576924A], the “Percent Control” value was 98% in assay [1]; 100% in [2]; 100% in assay [3]; 100% in assay [4]; 100% in assay [5]; 94% in assay [6]. Moreover, the “Percent Control” value in assay [7] is 81%; in assay [8], 100%; in [9] it was 100%; in assay [10], 100%; in assay [11] it was 100%; in [12] it was 100%. For the same compound, the “Percent Control” value was 91% in [13]; 100% in assay [14]; 80% in assay [15]; 98% in [16]; 91% in assay [17]; 100% in assay [18]. For the same compound, the “Percent Control” value is 100% in [19] and 89% in assay [20].

On to `Cl.O=C(O[C@H]1CN[C@H](C#Cc2cc3ncnc(Nc4ccc5c(cnn5Cc5ccccc5)c4)c3s2)C1)N1CCOCC1` [GSK200398A], for which the “Percent Control” value was 97% in [1]; 85% in assay [2]; 76% in assay [3]; 100% in assay [4]; 100% in assay [5]; 95% in assay [6]. Moreover, the “Percent Control” value was 56% in [7]; 97% in [8]; 89% in assay [9]; 82% in [10]; 98% in assay [11]; 100% in assay [12]. Further, the “Percent Control” value is 83% in assay [13]; 92% in [14]; 72% in [15]; 90% in assay [16]; 100% in [17]; 87% in assay [18]. Also, the “Percent Control” value was 83% in [19] and 100% in [20].

For the compound `O=C(Nc1n[nH]c2nc(-c3ccc(O)cc3)c(Br)cc12)C1CC1` [SB-725317], the “Percent Control” value was 89% in assay [1]; 60% in assay [2]; 100% in [3]; 100% in assay [4]; 39% in assay [5]; 94% in assay [6]. Moreover, the “Percent Control” value was determined as 60% in [7]; 84% in [8]; 97% in assay [9]; 100% in assay [10]; 38% in [11]; 100% in assay [12]. Also, the “Percent Control” value was 84% in assay [13]; 100% in [14]; 100% in [15]; 100% in [16]; 95% in [17]; 100% in [18]. Further, the “Percent Control” value in assay [19] and in assay [20] was 100% in each case.

Turning to `Cl.c1ccc(Cc2nc3ccc(Nc4ncnc5ccccc45)cc3[nH]2)cc1` [GR269666A], the “Percent Control” value was 100% in assay [1]; 100% in assay [2]; 93% in [3]; 100% in assay [4]; 100% in assay [5]; 100% in assay [6]. For the same compound, the “Percent Control” value in [7] is recorded as 100%; in assay [8], 100%; in [9] it was 100%; in assay [10], 100%; in assay [11], 92%; in [12], 100%. In addition, the “Percent Control” value is 100% in [13]; 100% in [14]; 76% in [15]; 100% in [16]; 100% in assay [17]; 100% in assay [18]. Further, the “Percent Control” value in [19] is 97%; in [20], 96%.

As for `Cl.O=C(Nc1ccc(Oc2ccc3[nH]c(NC(=O)c4ccco4)nc3c2)cc1)Nc1cc(C(F)(F)F)ccc1F` [GW683134A], the “Percent Control” value was 28% in assay [1]; 6.2% in assay [2]; 29% in [3]; 100% in assay [4]; 100% in [5]; 90% in [6]. The “Percent Control” value in assay [7] is on record as 53%; in assay [8], 100%; in [9], 85%; in assay [10], 86%; in assay [11], 85%; in [12] it was 83%. Further, the “Percent Control” value was 95% in assay [13]; 84% in [14]; 94% in [15]; 100% in [16]; 100% in [17]; 100% in [18]. Also, the “Percent Control” value is 82% in assay [19] and 100% in assay [20].

`NS(=O)(=O)c1ccc(Nc2ncc(-c3ccccc3)o2)cc1` [GW572399X]: the “Percent Control” value in assay [1] was 76%; in assay [2] it was 100%; in assay [3], 100%; in assay [4] it was 100%; in assay [5] it was 100%; in [6], 99%. Further, the “Percent Control” value amounted to 59% in [7]; 87% in assay [8]; 100% in [9]; 100% in assay [10]; 82% in [11]; 100% in [12]. The “Percent Control” value in assay [13], in [14], in [15], in assay [16], in assay [17] and in assay [18] was 100% throughout. Moreover, the figures for the “Percent Control” value in assay [19] and in [20] were 94% and 100%, respectively.

Consider `NS(=O)(=O)c1ccc(N/N=C2\C(=O)Nc3ccc(C(=O)NCCc4c[nH]cn4)cc32)cc1` [GW300660X], for which the “Percent Control” value is 78% in [1]; 100% in assay [2]; 100% in assay [3]; 100% in [4]; 100% in assay [5]; 100% in [6]. For the same compound, the “Percent Control” value in assay [7] amounted to 47%; in assay [8] it was 82%; in assay [9], 96%; in assay [10] it was 100%; in [11], 71%; in assay [12], 86%. Also, the “Percent Control” value in [13] is 100%; in assay [14], 100%; in assay [15] it was 100%; in assay [16] it was 100%; in assay [17], 90%; in assay [18] it was 100%. In addition, the “Percent Control” value in assay [19] and in assay [20] was 100% each time.

`COc1cc(N2CCN(C(C)C)CC2)ccc1Nc1nc(Nc2ccc(F)cc2C(=O)NC[C@@H](O)CO)c2cc[nH]c2n1` [GSK1392956A]: the “Percent Control” value was 12% in [1]; 66% in assay [2]; 92% in assay [3]; 100% in assay [4]; 100% in [5]; 93% in assay [6]. In addition, the “Percent Control” value was 86% in assay [7]; 100% in [8]; 88% in [9]; 94% in assay [10]; 91% in [11]; 100% in assay [12]. Moreover, the “Percent Control” value in [13] is 94%; in assay [14], 96%; in assay [15], 85%; in [16], 94%; in assay [17] it was 90%; in assay [18], 59%. Moreover, the “Percent Control” value in [19] was 86%; in assay [20] it was 100%.

In the case of `COc1ccc2c(-c3ccnc(Nc4cccc(OC(F)(F)F)c4)n3)cnn2n1` [GW810372X], the “Percent Control” value in [1] was 72%; in [2], 100%; in assay [3] it was 100%; in [4] it was 100%; in assay [5], 100%; in assay [6], 100%. Moreover, the “Percent Control” value in assay [7] amounted to 70%; in assay [8], 96%; in assay [9] it was 90%; in [10], 71%; in assay [11], 94%; in assay [12], 100%. Moreover, the “Percent Control” value in assay [13], in [14], in assay [15], in assay [16], in assay [17] and in assay [18] was 100% each time. The “Percent Control” value was 100% in [19] and 82% in assay [20].
